The list is not random: actives were taken first. Their share in the collection is about 3.5%.
MITF primary: human MITF inhibition, primary screen. O75030. AlphaScreen MITF homodimerization, bead proximity signal. inhibition, % at 2.6 µM. 650,000 tested, 0.91% active; in the data active = inhibition above about 50%
TEAD-YAP inh: TEAD-YAP interaction inhibition; HEK-TIYL cells, TEAD-Gal4/YAP UAS-luciferase luminescence; inhibition, % at 9.12 µM; 640,000 tested, 1.4% active; AID 1259422; in the data active = inhibition above about 32%
FBW7 activator: activators of human E3 ligase FBW7; Q969H0; AlphaScreen FBW7–phospho-cyclin E peptide binding, activator screen; normalized activity (activation), % at 26.1 µM; 650,000 tested, 0.13% active; in the data active = normalized activity above about 1.9%;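 also: purified mutant Fbw7 with reduced substrate affinity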
Target sequence (Q969H0 whole entry, looked up): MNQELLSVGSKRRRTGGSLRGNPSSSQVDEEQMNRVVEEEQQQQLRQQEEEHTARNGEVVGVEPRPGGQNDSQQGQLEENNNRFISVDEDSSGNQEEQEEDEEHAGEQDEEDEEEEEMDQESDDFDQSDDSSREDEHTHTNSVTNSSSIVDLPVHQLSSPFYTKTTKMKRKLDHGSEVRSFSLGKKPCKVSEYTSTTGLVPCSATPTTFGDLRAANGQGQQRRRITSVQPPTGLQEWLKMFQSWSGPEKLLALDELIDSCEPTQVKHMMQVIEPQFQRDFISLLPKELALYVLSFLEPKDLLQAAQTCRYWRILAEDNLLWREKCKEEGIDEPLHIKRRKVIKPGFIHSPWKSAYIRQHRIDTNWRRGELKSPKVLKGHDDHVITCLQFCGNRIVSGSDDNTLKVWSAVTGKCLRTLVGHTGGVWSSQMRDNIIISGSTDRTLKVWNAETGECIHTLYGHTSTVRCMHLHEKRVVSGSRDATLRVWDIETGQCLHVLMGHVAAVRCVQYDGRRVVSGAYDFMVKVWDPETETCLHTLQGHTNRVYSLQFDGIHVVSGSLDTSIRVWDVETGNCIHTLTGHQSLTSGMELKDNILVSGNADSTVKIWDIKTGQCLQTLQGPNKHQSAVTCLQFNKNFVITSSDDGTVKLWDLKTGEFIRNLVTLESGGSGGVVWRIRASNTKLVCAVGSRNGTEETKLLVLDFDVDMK
GPR151 activ: activators of human GPR151; PathHunter beta-arrestin GPR151 cells, luminescence; activation, % at 11.2 µM; 650,000 tested, 1% active; AID 1508602; in the data active = activation above about 4.9%
MITF confirm: confirmation of human MITF inhibitors; shares compounds with MITF primary; AlphaScreen MITF homodimerization, biotin/His-MITF beads; inhibition, % at 2.6 µM; 4,700 tested, 16% active;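 active = inhibition above a cutoff derived from the DMSO control wells, cut at about 28% in these data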;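 also: inhibitors lower the bead chemiluminescence by keeping MITF from dimerizing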
AlphaScreen DR: counter-screen: compounds optically interfering with AlphaScreen; shares compounds with MITF primary; AlphaScreen optical interference counterscreen, cell-free; 480 tested, 6% active; AID 1259373; IC50, µM; call rule not given here
AS interf ctr: AlphaScreen optical interference, counter-screen | shares compounds with MITF primary | LysRS AlphaScreen counterscreen, signal interference, triplicate | inhibition, % at 2.6 µM | 4,700 tested, 7.6% active;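 active = inhibition above a cutoff derived from the DMSO control wells, cut at about 30% in these data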
Each line names hits and unclear results; the compound was inactive in the other large screens (follow-up assays come after a bar, where shown).

CN1CCN(Cc2cc(=O)oc3ccc4ccccc4c23)CC1	none
COc1ccc(C(CNC(=O)c2c(F)cccc2Cl)N2CCN(C)CC2)cc1 (stereo unspecified)	none
C=CCc1cc(Cl)ccc1OCCNCCO	MITF primary 51.8 | MITF confirm inactive | AS interf ctr inactive
CCN1CCN(CCOc2cc(C)ccc2C(C)C)CC1	MITF primary 52 | MITF confirm inactive | AS interf ctr inactive
CCN(O)C(=O)Nc1cccc(Cl)c1	MITF primary 70 | MITF confirm inactive | AS interf ctr inactive
O=[N+]([O-])c1cccc(CN2CCN(S(=O)(=O)c3ccccc3)CC2)c1	MITF primary 70 | MITF confirm inactive | AS interf ctr inactive
O=C1/C(=C/c2coc3ccccc3c2=O)NC(=S)N1CN1CCCCC1	none
CCn1nc2c(C)cc3cc4c(cc3n2c1=O)OCO4	none
CN(CCc1ccccn1)Cc1cccc(F)c1	MITF primary 73.2 | MITF confirm inactive | AS interf ctr inactive
COc1ccccc1CNCC(=O)c1ccc(OC)c(OC)c1	MITF primary 68.4 | MITF confirm inactive | AS interf ctr inactive
Cc1nc(CCNC(=O)CC2C(=O)NCCN2Cc2ccccc2F)sc1C (stereo unspecified)	none
N#C/C(=C\c1ccc(-c2cccc([N+](=O)[O-])c2)o1)C(N)=O	none
O=C(Nc1ccc2c(c1)Nc1ccccc1CC2)c1ccccc1	none
CCN(CC)S(=O)(=O)c1ccc(C(=O)/C=C/c2ccc(C)s2)cc1	none
COc1ccc(C(=O)CSc2ncnc3sc(C)c(C)c23)cc1	none
Cc1ccc(N2CCN(S(=O)(=O)c3cnc[nH]3)CC2C)cc1 (stereo unspecified)	none
O=C(Cn1ncn2cccc2c1=O)N1CCc2ccccc2C1	MITF primary 66 | MITF confirm 67 | AlphaScreen DR inactive | AS interf ctr inactive
O=c1[nH]nc(-c2ccc(OCc3ccc(F)cc3)cc2)o1	none
CCCN(Cc1cccc([N+](=O)[O-])c1)CC1CC1	MITF primary 53.5 | MITF confirm inactive | AS interf ctr inactive
O=[N+]([O-])c1ccc(-c2cn3cc(Cl)ccc3n2)cc1	none
COc1ccc(NC(=O)C2(N(Cc3ccco3)C(=O)Cc3nc(N)n[nH]3)CCCCC2)cc1	none
Cc1ccc(CN2CCCC(C(=O)N3CCCCCC3)C2)cc1 (stereo unspecified)	MITF primary 64 | MITF confirm inactive | AS interf ctr inactive
CC(C)C[C@H]1NC(=O)[C@H]2CN(C(=O)NC3CCCCC3)CCN2C1=O	MITF primary 73.9 | MITF confirm 40.9 | AlphaScreen DR inactive | AS interf ctr inactive
Cc1ccc(CN2C=Nc3ccccc3S2(=O)=O)cc1	none
O=C1CCCN1C(=O)CN1CCCCC1	MITF primary 52 | MITF confirm inactive | AS interf ctr inactive
CN(C)CCN(C)Cc1ccc(-c2ccccc2)cc1	MITF primary 52 | MITF confirm inactive | AS interf ctr inactive
Cc1ccccc1C(=O)Nc1nc2ccc([N+](=O)[O-])cc2s1	none
Cc1ccc(N=C2NC(=O)CC(C(=O)Nc3ccc(Cl)cc3)S2)cc1C (stereo unspecified)	MITF primary 78 | MITF confirm inactive | AS interf ctr inactive
COc1cccc(NC(=O)Cn2cnc3sc(C)c(C)c3c2=O)c1	none
CCOC(=O)c1cnc2cc(C(F)(F)F)ccc2c1Nc1cc(C)c(Cl)cc1OC	none
Cc1ccc(S(=O)(=O)Cn2nnnc2CN2CCN(C)CC2)cc1	none
COc1ccccc1CN1CCN(S(C)(=O)=O)CC1	none
Cn1cc(C(=O)NCCc2ccc(Cl)cc2)c2c3ccccc3n(C)c2c1=O	none
CCOc1ccc(CN2CCN(Cc3ccc(OC)c(OC)c3OC)CC2)cc1	MITF primary 66 | MITF confirm inactive | AS interf ctr inactive
COCCCNCCOCCOc1ccccc1	none
Cc1sc2ncnc(N(C)CCc3ccccn3)c2c1C	MITF primary 73.0 | MITF confirm inactive | AS interf ctr inactive
COc1ccc(Br)cc1CN1CCN(C(=O)c2cccc(Cl)c2)CC1	MITF primary 53 | MITF confirm inactive | AS interf ctr inactive
Cc1ccc2cc(CN(C(=O)Nc3ccccc3)C3CCCC3)c3nnnn3c2c1	MITF primary 65 | MITF confirm inactive | AS interf ctr inactive
Cc1cccc(CN2CCN(Cc3ccccn3)CC2)c1	MITF primary 72 | MITF confirm inactive | AS interf ctr inactive
O=[N+]([O-])c1ccccc1CN1CCN(Cc2ccco2)CC1	MITF primary 53.6 | MITF confirm inactive | AS interf ctr inactive
Cc1ccc(OCC(=O)Nc2cccc(O)c2)cc1C	none
COc1cc(OC)c(OC)cc1CN1CCN(Cc2ccccc2[N+](=O)[O-])CC1	MITF primary 72 | MITF confirm inactive | AS interf ctr inactive
CC(=Nc1cc(Cl)ccc1Cl)NNc1ccc([N+](=O)[O-])cc1[N+](=O)[O-]	none
Brc1c(OCCCCn2ccnc2)ccc2ccccc12	MITF primary 78.0 | MITF confirm inactive | AS interf ctr inactive
CCOCCOC(=O)c1[nH]c2c(c1C)C(=O)CC(c1ccc(OCC)cc1)C2 (stereo unspecified)	none
Cc1cccc(C)c1NC(=O)C(Cc1c[nH]c2ccccc12)NC(=O)OC(C)(C)C (stereo unspecified)	MITF primary 62.6 | MITF confirm inactive | AS interf ctr inactive
Cc1ccc(C(C)(C)C)c(OCCOCCn2cncn2)c1	MITF primary 78 | MITF confirm inactive | AS interf ctr inactive
Cc1nc2c(C(=O)N3CCCC3)cnn2c(C)c1Cc1ccccc1F	none
Cc1cc(Cl)ccc1OCCN1CCNCC1	MITF primary 73 | MITF confirm inactive | AS interf ctr inactive
O=C(Cn1nc2ccccc2n1)N/N=C/c1ccccc1F	MITF primary 54 | MITF confirm inactive | AS interf ctr inactive
O=C(Nc1nc2ccccc2s1)c1ccc([N+](=O)[O-])cc1Cl	none
CCCN(CCC)c1nc(NC(C)(C)C)nc(N2CCOCC2)n1	none
O=C(Nc1nn[nH]n1)C12CC3CC(C1)CC(c1ccccc1)(C3)C2	MITF primary 53 | MITF confirm inactive | AS interf ctr inactive
Cc1n[nH]c(C)c1NC(=O)CN1C[C@@H](C)N(Cc2ccco2)C[C@H]1C	none
CCc1ccc(/C=N/NC(=O)CN2CCCCCCC2)cc1	none

Screening data (PubChem BioAssay)
